Test results from PubChem BioAssay.
Active and inactive are the calls of the source. Unless noted, no rule for the calls is given here.

How the values were obtained:
[1] = tested on: XIP peptide (Xip251-270) binding; assay: small-molecule binders of XIP peptide, primary screen, biochemical, small-molecule microarray, fluorescence 635/667 nm, 0.1 µg/mL protein (AID 1182); settings: fluorescent protein binding, 635 nm, higher = more signal, called active from +8 up or from −8 down
[2] = tested on: XIP peptide (Xip251-270); assay: small-molecule binders of XIP peptide, primary screen, biochemical, small-molecule microarray, fluorescence 635/667 nm, 0.5 µg/mL protein (AID 1183); settings: small-molecule microarray binding, fluorescence 635 nm; higher = more signal
[3] = Plasmodium falciparum growth inhibition, primary screen, strain 3D7, DAPI fluorescence, 100 nL (AID 1184);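 also: parasites grown inside human red blood cells in medium with human serum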; settings: P. falciparum 3D7 growth, 3 d, higher = more signal
[4] = target: Homeobox protein Hox-A13 (Mus musculus) (UniProt Q62424); assay: inhibitors of HoxA13-DNA binding, primary screen, biochemical, fluorescence polarization, labeled oligonucleotide (AID 1185); settings: 15 min, higher = more signal, called active from +8 up or from −8 down
[5] = inhibitors of hydroxyurea-induced Chk1 phosphorylation, primary screen, imaging, HeLa, phospho-Chk1 antibody, percent positive cells (AID 1186); settings: hydroxyurea-induced phospho-Chk1 immunofluorescence imaging, higher = more signal
[6] = inhibitors of hydroxyurea-induced Chk1 phosphorylation, primary screen, imaging, HeLa, phospho-Chk1 nuclear intensity (AID 1187); settings: hydroxyurea-induced phospho-Chk1 immunofluorescence imaging, higher = more signal

Chain of Homeobox protein Hox-A13 (Mus musculus) (Q62424 whole entry, looked up): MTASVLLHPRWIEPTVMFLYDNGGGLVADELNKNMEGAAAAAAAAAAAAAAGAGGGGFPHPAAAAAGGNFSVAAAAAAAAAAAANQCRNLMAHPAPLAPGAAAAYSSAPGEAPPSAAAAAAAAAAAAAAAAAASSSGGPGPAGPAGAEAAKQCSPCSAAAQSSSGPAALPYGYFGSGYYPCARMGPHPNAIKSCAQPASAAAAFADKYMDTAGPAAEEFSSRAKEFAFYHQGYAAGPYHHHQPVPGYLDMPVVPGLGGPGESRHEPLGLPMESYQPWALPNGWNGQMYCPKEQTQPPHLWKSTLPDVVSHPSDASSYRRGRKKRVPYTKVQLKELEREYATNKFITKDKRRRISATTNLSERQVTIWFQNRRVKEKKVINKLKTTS

Row | SMILES | composite z-score [1] | composite z-score [2] | z-score [3] | z-score [4] | z-score [5] | z-score [6]
1 | NC(=O)N1C(=O)C2C(C1=O)C1C=C(CCCO)C2C(c2ccc(CN3CCCC3)cc2)N1Cc1sc2ccccc2c1Cl (stereo unspecified) | -0.211 (inactive) | 0.245 | -0.44 | -4.57 (inactive) | 0.252 (inactive) | 0.175 (inactive)
2 | O=C1[C@H]2C=C(I)[C@H](C[C@@H]2OCCCCCCO)[C@@]12CO2 | -0.0604 (inactive) | 0.77 | 1.09 | -3.09 (inactive) | -0.116 (inactive) | -0.124 (inactive)
3 | Cc1ccc(F)cc1S(=O)(=O)N[C@H]1CCN(Cc2ccc(OC(C)C)cc2)C1 | 0.479 (inactive) | 0.338 | 0.646 | -5.72 (inactive) | -0.0604 (inactive) | 0.581 (inactive)
4 | CC(C)C[C@H]1NC(=O)C([C@@H](C)OCc2ccccc2)NC(=O)[C@@]23C(=O)N[C@@H](Cc4ccccc4)C2[C@H](C)[C@@]2(C)O[C@H]2C3/C=C/C/C=C\CNC1=O (stereo partly specified) | 0.304 (inactive) | 0.22 | -2.23 | -6.86 (inactive) | -0.762 (inactive) | -0.732 (inactive)
5 | COc1ccc(C(O)C2C=CC3C(=O)N(C)C(=O)C3N2N(c2ccccc2)c2ccccc2)cc1 (stereo unspecified) | 0.195 (inactive) | 0.512 | -0.459 | -6.57 (inactive) | 0.45 (inactive) | -0.508 (inactive)
6 | O=C1C2C=CC(C(O)c3ccc([N+](=O)[O-])cc3)N(Nc3ccccc3F)C2C(=O)N1c1ccccc1 (stereo unspecified) | 0.946 (inactive) | 0.679 | -0.111 | -3.41 (inactive) | 0.8 (inactive) | -0.314 (inactive)
7 | CCOC(=O)C1=CC[C@@H](c2ccc(OC)cc2)N(S(=O)(=O)c2ccc(C)cc2)[C@H]1CC | 0.441 (inactive) | 0.463 | -2.03 | -0.507 (inactive) | -0.819 (inactive) | -0.599 (inactive)
8 | CCCCC(=C=CC[C@H](O)c1ccc(CO)o1)CCO | 0.234 (inactive) | 0.552 | 1.13 | -4.55 (inactive) | 0.818 (inactive) | 0.392 (inactive)
9 | O=C(NCc1ccc(F)cc1)[C@H]1C[C@H]2C(=O)N3CCC[C@H]3C(=O)N2[C@H]1c1ccc(O)cc1 | -0.0173 (inactive) | 0.702 | -1.21 | 1.55 (inactive) | -0.717 (inactive) | -0.415 (inactive)
10 | CN(C)CCCC[C@@H]1NC(=O)[C@H]2C[C@@H](C(=O)O)[C@@H](c3ccc(O)cc3)N2C1=O | 3.67 (inactive) | 0.843 | -0.947 | -1.63 (inactive) | 0.7 (inactive) | 0.571 (inactive)
11 | CC(C)(C)N1CC=CC23O[C@@H]4C=CCCOC(=O)C4[C@H]2C(=O)N(CCCCCCO)[C@@H]3C1=O (stereo partly specified) | 1.14 (inactive) | 0.202 | -0.143 | -3.77 (inactive) | -0.327 (inactive) | 0.222 (inactive)
12 | CC1CC/C=C\[C@H]2OC34C=CCN(C(C)(C)C)C(=O)[C@H]3N(CCCO)C(=O)[C@@H]4C2C(=O)O1 (stereo partly specified) | 0.453 (inactive) | 0.774 | 0.428 | -3.59 (inactive) | 0.0854 (inactive) | -0.248 (inactive)
13 | Cc1ccc(S[C@]2(C(=O)NCCCN(C)C)CC(=O)N(C3Cc4ccccc4C3)[C@@H]2c2ccc(CO)cc2I)cc1 | -0.261 (inactive) | 0.315 | -0.235 | -3.61 (inactive) | 0.721 (inactive) | 0.848 (inactive)
14 | CC(C)=CCCC(C)=CC(O)C1C=CC2C(=O)NC(=O)C2N1Nc1ccccn1 (stereo unspecified) | 0.113 (inactive) | 0.628 | 0.563 | -4.67 (inactive) | 0.282 (inactive) | -0.0205 (inactive)
15 | COC(=O)[C@@]1(Cc2ccccc2)[C@H]2c3cc(C(=O)N(C)C)n(Cc4ccc(C(F)(F)F)nc4)c3C[C@H]2CN1C(=O)c1ccccc1 | 0.119 (inactive) | 0.337 | -1.24 | -3.46 (inactive) | 0.296 (inactive) | 0.0603 (inactive)
16 | O=C(NCc1ccccc1)[C@@H]1c2ccccc2C(=O)N(Cc2ccc(OC(F)(F)F)cc2)[C@H]1c1ccc(CO)cc1 | -0.304 (inactive) | 0.56 | -0.655 | -2.53 (inactive) | 0.0188 (inactive) | 0.243 (inactive)
17 | Cc1ccc(C(C)CC(O)C2C=CC3C(=O)N(C)C(=O)C3N2Nc2ccccc2)o1 (stereo unspecified) | 0.476 (inactive) | 0.383 | 0.385 | -4.68 (inactive) | 0.163 (inactive) | -0.0486 (inactive)
18 | C=CCC(OC(C)=O)[C@@H]1[C@@H](N(Cc2cccc3ccccc23)C(=O)c2ccc(-c3ccccc3)cc2)c2cc(OCCCO)ccc2N1C(=O)Cc1ccc2ccccc2c1 (stereo partly specified) | -0.419 (inactive) | -0.347 | 0.0788 | -0.896 (inactive) | 0.547 (inactive) | 0.582 (inactive)
19 | C=CCNC(=O)[C@H]1[C@@H]2C(=O)O[C@@H](c3ccccc3)[C@@H](c3ccccc3)N2[C@@H](c2ccc(OCCO)cc2)[C@]12C(=O)Nc1ccccc12 | 1.43 (inactive) | 0.57 | -0.541 | -5.26 (inactive) | 0.286 (inactive) | 0.595 (inactive)
20 | COc1ccc([Si](C)(C)[C@H]2[C@H](CC(=O)N3CCC[C@H]3CO)O[C@@]3(C(=O)N(Cc4ccc(N5CCCCC5=O)cc4)c4ccccc43)[C@@H]2C)cc1 | 0.214 (inactive) | 0.753 | -1.64 | -4.85 (inactive) | 0.268 (inactive) | 0.241 (inactive)
21 | [N-]=[N+]=Nc1ccccc1[C@@H]1OC(c2ccc(OCCCO)cc2)=N[C@]1(CCS(=O)(=O)c1ccccc1)C(=O)NCC(O)CO (stereo partly specified) | 0.0574 (inactive) | 0.947 | -2.21 | -3.99 (inactive) | 0.0401 (inactive) | 0.225 (inactive)
22 | CC1CC/C=C\[C@H]2OC34C=CCN(Cn5nnc6ccccc65)C(=O)[C@H]3N(CCCCCCO)C(=O)[C@@H]4C2C(=O)O1 (stereo partly specified) | 0.0152 (inactive) | 0.217 | 0.21 | -3.02 (inactive) | -0.481 (inactive) | -0.521 (inactive)
23 | C=C(COC)C(=O)CC[C@H](OC(=O)c1cccnc1)c1ccc(OCCO)cc1 | 1.08 (inactive) | 0.447 | -0.711 | -5.58 (inactive) | 0.35 (inactive) | 0.343 (inactive)
24 | CCCC#C[Si](O[C@H](CC)c1cn(Cc2ccccc2)nn1)(C(C)C)C(C)C | -0.249 (inactive) | 0.598 | 0.0331 | -0.88 (inactive) | -0.074 (inactive) | 0.0744 (inactive)
25 | COC(=O)[C@@]1(Cc2ccccc2)[C@H]2c3cc(C(=O)N4CCCC4)n(Cc4ccc(OC)c(OC)c4)c3C[C@H]2CN1C(=O)c1ccccc1 | 0.633 (inactive) | 0.0643 | -1.32 | -4.87 (inactive) | 0.243 (inactive) | 0.282 (inactive)
26 | COc1ccc(C(O)C2C=CC3C(=O)NC(=O)C3N2Nc2ccc(Cl)cc2Cl)c2ccccc12 (stereo unspecified) | 1.62 (inactive) | 0.687 | -0.605 | -2.99 (inactive) | -0.0602 (inactive) | 0.175 (inactive)
